Records with an inconclusive call do not appear. The source made the active and inactive calls. Calls come from the whole dose curve; as a rule, active = well fitted inhibition curve with a large enough effect; inconclusive = small, poorly fitted or top-dose-only effect; inactive = no such curve, though single readings can be large or run the other way.
assay: qHTS to identify inhibitors of the type 1 interferon - major histocompatibility complex class I in skeletal muscle: tertiary screen by RT-qPCR; conditions: C25cl48 human myoblasts, IFN-beta, HLA-B RT-qPCR, 24 h; series mostly up to 49.8 µM; activity change, negative = inhibition: at the top concentration
From the text: Assay Submitter (PI): Travis B. Kinder Ph.D. & James Inglese Ph.D. Assay Development and Screening Technology Laboratory (ADST) National Center for Advancing Translational Sciences (NCATS), Rockville, MD National Institute of Health (NIH), Bethesda, Maryland Idiopathic inflammatory myopathies, collectively referred to as myositis, are a group of rare autoimmune diseases characterized by skeletal muscle inflammation, weakness, and usually accompanied by systemic pathologies of the skin, lungs, or vasculature. Current immunosuppressive therapies and glucocorticoids are often not curative and are accompanied by harsh side effects, especially in children with juvenile myositis. We initiated a drug repurposing and development program to identify more targeted, less toxic therapeutics to treat myositis. Although its cause is not known, muscle from a subset of patients have an abundance of the inflammatory type 1 interferon (IFN) and a down-stream product major histocompatibility complex class I (MHC class I), which are both thought to contribute to damage and weakness. We conducted quantitative high throughput screening (qHTS) on 6,576 compounds (4,679 unique) through a series of cell-based assays to identify those that inhibit the IFN-stimulated expression of MHC class I in muscle precursor cells (myoblasts). The compound identification and evaluation strategy utilized a primary screen with reporter-tagged MHC class I in genome-engineered myoblasts, ATP content counter screen for viability, HLA-ABC immunofluorescence secondary screen, and HLA-B RT-qPCR tertiary screen. To determine if active compounds identified by qHTS in HLA-B HiBit reporter cells, and confirmed by HLA-ABC immunofluorescence, can inhibit the transcription of HLA-B mRNA, compounds were assayed by RT-qPCR. Briefly, 62 compounds identified from primary, counter, and secondary screening as inhibitory with minimal cytotoxicity were dispensed into 384-well plates using acoustic dispensing in a 6-point, 1:7 titration with a high final concentration of 10 uM. Normal immortalized human myoblasts C25cl48 were added to the plate with 4.0 ng/ml human IFN-beta for 24 hours, and cells were harvested and assayed by the Cells-to-Ct kit with TaqMan assays (Thermo Fisher).
PROTOCOL TABLE (as described by Inglese et al., 2007) SEQUENCE No. (e.g., 1, 2, 3, etc.); […] (e.g., Cells, Incubation, Reagent, etc.); VALUE; DESCRIPTION 0; Compounds; 150 nl; Follow-up compounds dispensed at 150 nl/well with Labcyte Echo 655 acoustic dispenser into one Corning white/clear bottom, high base TC 384-well plates (3765) 1a; Cells; 30 uL; Using a p200 manual pipette, seed 780 cells/well into 1 plate in 30 ul/well of iHSKM growth medium without dexamethasone into columns wells A1-A6. […]

Row | Structure (SMILES) | Potency | activity change, negative = inhibition
1 | COc1cccc2c1C(=O)c1c(O)c3c(c(O)c1C2=O)C[C@@](O)(C(=O)CO)CC3OC1CC(N2CCOC(OC)C2)C(O)C(C)O1 (stereo not given in full) | 92.4 nM (active) | 
2 | Cc1[nH]nc2ccc(-c3cncc(OC[C@@H](N)Cc4c[nH]c5ccccc45)c3)cc12 | 207 nM (active) | 
3 | CC(C)[C@]12O[C@H]1[C@@H]1O[C@@]13[C@@]1(C)CCC4=C(COC4=O)[C@@H]1C[C@@H]1O[C@@]13C2=O |  | -132% (inactive)
4 | C[C@@H]1O[C@@H](O[C@H]2C[C@@H](O)[C@]3(CO)[C@H]4[C@H](O)C[C@]5(C)[C@@H](C6=CC(=O)OC6)CC[C@]5(O)[C@@H]4CC[C@]3(O)C2)[C@H](O)[C@H](O)[C@H]1O |  | -14.7% (inactive)
5 | C[C@@H]1O[C@@H](O[C@@H]2C=C3CC[C@@H]4[C@H](CC[C@]5(C)[C@@H](c6ccc(=O)oc6)CC[C@]45O)[C@@]3(C)CC2)[C@H](O)[C@H](O)[C@H]1O |  | -8.47% (inactive)

Source: PubChem BioAssay AID1347415 (National Center for Advancing Translational Sciences (NCATS), 2020)
